# Test results: publication PMC7862700, “An all-to-all approach to the identification of sequence-specific readers for epigenetic DNA modifications on cytosine”
# Columns and labels:
# Test in all cases: DAPPL (digital affinity profiling via proximity ligation, sequencing); 10 mM Tris-HCl pH 7.5, 50 mM NaCl, 1 mM DTT, 4% glycerol, room temperature, 30 min; GST-TFs on glutathione beads, 16-mer random dsDNA library, 0.1% formaldehyde crosslink after washing; high values mean tight binding
# FLI1 = target: T1, FLI1 (Homo sapiens, UniProt Q01543 1-452); conditions: protein: recombinant; tags: N-terminal GST; dsDNA, one strand shown
# T1 sequence: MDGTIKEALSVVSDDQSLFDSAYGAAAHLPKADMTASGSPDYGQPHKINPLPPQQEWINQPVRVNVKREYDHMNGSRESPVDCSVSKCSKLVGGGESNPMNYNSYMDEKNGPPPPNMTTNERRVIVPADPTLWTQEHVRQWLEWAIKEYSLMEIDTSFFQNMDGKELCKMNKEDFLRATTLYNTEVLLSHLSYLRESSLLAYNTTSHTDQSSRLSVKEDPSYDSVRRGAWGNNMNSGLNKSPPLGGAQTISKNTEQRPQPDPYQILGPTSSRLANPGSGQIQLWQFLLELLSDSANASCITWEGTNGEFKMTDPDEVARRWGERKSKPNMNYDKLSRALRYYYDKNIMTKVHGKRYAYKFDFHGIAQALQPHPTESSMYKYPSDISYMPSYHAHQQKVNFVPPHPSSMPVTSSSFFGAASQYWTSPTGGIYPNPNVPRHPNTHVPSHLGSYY
# Procedure, shortened: (§1)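 Human transcription factors fused to GST were expressed in yeast, captured on glutathione beads, given DNA barcodes and pooled with a GST-only negative control. Pools were incubated with 200 nmole of a 16-mer random double-stranded DNA library in Tris/NaCl/DTT/glycerol buffer at room temperature for 30 min. They were then washed, crosslinked with 0.1% formaldehyde, proximity-ligated (BsaI/T4 ligase, 1 h, 37 °C), PCR-amplified and sequenced on an Illumina NextSeq500. Binding signal is each 6-mer's read frequency for a factor divided by its frequency for the GST control.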
# ELK1 = target: T2, ELK1 (Homo sapiens, UniProt P19419 1-428); conditions: protein: recombinant; tags: N-terminal GST; dsDNA, one strand shown
# T2 sequence: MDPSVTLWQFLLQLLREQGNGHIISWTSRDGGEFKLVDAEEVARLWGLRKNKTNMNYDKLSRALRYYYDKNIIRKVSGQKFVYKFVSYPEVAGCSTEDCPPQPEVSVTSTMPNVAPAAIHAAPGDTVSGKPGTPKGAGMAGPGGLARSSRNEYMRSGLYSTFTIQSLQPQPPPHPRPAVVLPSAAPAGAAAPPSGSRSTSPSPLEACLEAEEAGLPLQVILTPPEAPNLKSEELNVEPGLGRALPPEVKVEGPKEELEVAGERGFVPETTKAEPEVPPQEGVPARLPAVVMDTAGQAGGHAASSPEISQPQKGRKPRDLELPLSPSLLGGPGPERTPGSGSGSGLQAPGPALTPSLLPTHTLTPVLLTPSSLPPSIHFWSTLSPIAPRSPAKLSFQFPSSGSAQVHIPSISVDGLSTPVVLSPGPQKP
# Procedure, shortened: as §1
# GABPA = target: T3, GABPA (Homo sapiens, UniProt Q06546 1-454); conditions: protein: recombinant; tags: N-terminal GST; dsDNA, one strand shown
# T3 sequence: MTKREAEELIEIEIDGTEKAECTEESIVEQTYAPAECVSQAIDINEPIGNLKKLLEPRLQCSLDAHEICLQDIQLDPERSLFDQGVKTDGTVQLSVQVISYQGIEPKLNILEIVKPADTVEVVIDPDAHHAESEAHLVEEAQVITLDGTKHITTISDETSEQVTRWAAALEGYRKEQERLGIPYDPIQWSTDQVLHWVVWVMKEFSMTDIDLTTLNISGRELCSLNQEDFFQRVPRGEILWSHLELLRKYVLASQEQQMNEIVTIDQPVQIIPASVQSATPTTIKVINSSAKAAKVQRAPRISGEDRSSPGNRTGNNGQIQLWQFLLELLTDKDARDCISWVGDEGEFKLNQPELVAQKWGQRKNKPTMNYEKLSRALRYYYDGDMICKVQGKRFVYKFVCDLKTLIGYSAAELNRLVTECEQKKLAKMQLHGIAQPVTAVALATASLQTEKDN
# Procedure, shortened: as §1
# ERG = target: T4, ERG (Homo sapiens, UniProt P11308 1-479); conditions: protein: recombinant; tags: N-terminal GST; dsDNA, one strand shown
# T4 sequence: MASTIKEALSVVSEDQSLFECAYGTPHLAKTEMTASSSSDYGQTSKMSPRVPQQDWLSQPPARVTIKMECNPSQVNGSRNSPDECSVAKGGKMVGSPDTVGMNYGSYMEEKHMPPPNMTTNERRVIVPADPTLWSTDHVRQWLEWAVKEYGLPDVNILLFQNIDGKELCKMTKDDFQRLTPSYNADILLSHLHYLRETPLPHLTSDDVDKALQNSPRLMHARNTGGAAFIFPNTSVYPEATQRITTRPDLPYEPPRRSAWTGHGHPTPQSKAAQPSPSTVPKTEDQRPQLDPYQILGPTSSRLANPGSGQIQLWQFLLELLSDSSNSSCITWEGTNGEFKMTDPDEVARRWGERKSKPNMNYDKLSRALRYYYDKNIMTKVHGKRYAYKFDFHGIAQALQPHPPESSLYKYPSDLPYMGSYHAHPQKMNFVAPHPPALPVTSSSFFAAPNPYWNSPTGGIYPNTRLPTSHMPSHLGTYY
# Procedure, shortened: as §1
# ELF1 = ELF1 (Homo sapiens, UniProt P32519 1-619); conditions: protein: recombinant; tags: N-terminal GST; dsDNA, one strand shown
# Procedure, shortened: as §1
# EHF = target: T5, EHF (Homo sapiens, UniProt Q9NZC4 1-300); conditions: protein: recombinant; tags: N-terminal GST; dsDNA, one strand shown
# T5 sequence: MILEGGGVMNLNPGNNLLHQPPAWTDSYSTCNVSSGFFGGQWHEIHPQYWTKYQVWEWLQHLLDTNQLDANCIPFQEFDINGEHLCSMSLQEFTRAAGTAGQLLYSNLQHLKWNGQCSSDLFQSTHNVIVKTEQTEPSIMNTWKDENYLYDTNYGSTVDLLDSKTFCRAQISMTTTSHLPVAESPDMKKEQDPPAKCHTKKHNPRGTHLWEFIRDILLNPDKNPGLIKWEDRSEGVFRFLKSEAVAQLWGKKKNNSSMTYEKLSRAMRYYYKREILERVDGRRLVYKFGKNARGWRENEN
# Procedure, shortened: as §1
# SPI1 = SPI1 (Homo sapiens, UniProt P17947 1-270); conditions: protein: recombinant; tags: N-terminal GST; dsDNA, one strand shown
# Procedure, shortened: as §1
# SPIB = SPIB (Homo sapiens, UniProt Q01892 1-262); conditions: protein: recombinant; tags: N-terminal GST; dsDNA, one strand shown
# Procedure, shortened: as §1
# ELK3 = target: T6, ELK3 (Homo sapiens, UniProt P41970 1-407); conditions: protein: recombinant; tags: N-terminal GST; dsDNA, one strand shown
# T6 sequence: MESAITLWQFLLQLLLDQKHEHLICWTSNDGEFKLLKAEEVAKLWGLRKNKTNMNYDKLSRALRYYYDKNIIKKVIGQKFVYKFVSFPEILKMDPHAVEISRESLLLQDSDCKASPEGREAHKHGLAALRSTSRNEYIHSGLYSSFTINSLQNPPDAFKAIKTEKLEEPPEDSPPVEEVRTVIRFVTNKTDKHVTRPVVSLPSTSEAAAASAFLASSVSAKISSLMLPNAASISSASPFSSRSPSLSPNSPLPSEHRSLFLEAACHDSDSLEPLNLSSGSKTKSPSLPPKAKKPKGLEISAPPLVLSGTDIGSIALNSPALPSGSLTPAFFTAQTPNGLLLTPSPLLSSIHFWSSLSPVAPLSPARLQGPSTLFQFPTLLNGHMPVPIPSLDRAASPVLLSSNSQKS
# Procedure, shortened: as §1
# FEV = target: T7, FEV (Homo sapiens, UniProt Q99581 1-238); conditions: protein: recombinant; tags: N-terminal GST; dsDNA, one strand shown
# T7 sequence: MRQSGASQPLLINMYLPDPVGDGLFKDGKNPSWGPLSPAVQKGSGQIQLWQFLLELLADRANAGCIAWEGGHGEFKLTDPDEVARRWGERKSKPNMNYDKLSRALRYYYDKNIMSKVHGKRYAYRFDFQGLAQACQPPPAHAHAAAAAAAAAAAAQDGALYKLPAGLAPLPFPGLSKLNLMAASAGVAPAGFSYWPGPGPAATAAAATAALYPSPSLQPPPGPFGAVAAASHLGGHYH
# Procedure, shortened: as §1
# ETV5 = ETV5 (Homo sapiens, UniProt P41161 1-510); conditions: protein: recombinant; tags: N-terminal GST; dsDNA, one strand shown
# Procedure, shortened: as §1
# HSF1 = HSF1 (Homo sapiens, UniProt Q00613 1-529); conditions: protein: recombinant; tags: N-terminal GST; chain copies: 3; dsDNA, one strand shown
# Procedure, shortened: as §1
# SPIC = target: T8, SPIC (Homo sapiens, UniProt Q8N5J4 1-248); conditions: protein: recombinant; tags: N-terminal GST; dsDNA, one strand shown
# T8 sequence: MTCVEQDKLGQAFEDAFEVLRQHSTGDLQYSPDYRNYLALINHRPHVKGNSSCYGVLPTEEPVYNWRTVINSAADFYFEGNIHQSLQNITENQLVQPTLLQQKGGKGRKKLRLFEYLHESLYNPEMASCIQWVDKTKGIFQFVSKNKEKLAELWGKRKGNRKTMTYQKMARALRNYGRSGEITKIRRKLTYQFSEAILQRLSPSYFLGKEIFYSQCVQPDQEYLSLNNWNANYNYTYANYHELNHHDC
# Procedure, shortened: as §1
# ELF4 = ELF4 (Homo sapiens, UniProt Q99607 1-663); conditions: protein: recombinant; tags: N-terminal GST; dsDNA, one strand shown
# Procedure, shortened: as §1
# ELK4 = target: T9, ELK4 (Homo sapiens, UniProt P28324-2 1-405); conditions: protein: recombinant; tags: N-terminal GST; dsDNA, one strand shown
# T9 sequence: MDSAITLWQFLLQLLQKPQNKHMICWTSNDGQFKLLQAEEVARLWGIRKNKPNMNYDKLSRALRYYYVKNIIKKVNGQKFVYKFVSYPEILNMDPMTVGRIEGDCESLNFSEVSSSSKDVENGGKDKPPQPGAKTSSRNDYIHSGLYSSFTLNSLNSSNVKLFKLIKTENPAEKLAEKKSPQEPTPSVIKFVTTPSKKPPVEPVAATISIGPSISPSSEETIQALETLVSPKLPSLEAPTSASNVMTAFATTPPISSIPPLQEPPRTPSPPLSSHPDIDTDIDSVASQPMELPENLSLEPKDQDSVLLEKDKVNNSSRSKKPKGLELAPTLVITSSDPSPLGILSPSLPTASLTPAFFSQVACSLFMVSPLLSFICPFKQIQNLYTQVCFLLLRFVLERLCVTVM
# Procedure, shortened: as §1
# ETV2 = target: T10, ETV2 (Homo sapiens, UniProt O00321 1-342); conditions: protein: recombinant; tags: N-terminal GST; dsDNA, one strand shown
# T10 sequence: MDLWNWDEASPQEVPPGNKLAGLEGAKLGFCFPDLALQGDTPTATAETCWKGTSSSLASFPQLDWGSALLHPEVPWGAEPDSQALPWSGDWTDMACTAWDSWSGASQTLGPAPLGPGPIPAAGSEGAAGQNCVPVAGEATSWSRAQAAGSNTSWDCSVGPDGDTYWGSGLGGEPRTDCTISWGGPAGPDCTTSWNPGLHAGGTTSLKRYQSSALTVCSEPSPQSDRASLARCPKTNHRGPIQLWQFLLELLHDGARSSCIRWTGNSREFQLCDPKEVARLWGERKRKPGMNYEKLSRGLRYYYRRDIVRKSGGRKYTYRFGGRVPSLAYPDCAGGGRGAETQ
# Procedure, shortened: as §1
# ELF3 = target: T11, ELF3 (Homo sapiens, UniProt P78545 1-371); conditions: protein: recombinant; tags: N-terminal GST; dsDNA, one strand shown
# T11 sequence: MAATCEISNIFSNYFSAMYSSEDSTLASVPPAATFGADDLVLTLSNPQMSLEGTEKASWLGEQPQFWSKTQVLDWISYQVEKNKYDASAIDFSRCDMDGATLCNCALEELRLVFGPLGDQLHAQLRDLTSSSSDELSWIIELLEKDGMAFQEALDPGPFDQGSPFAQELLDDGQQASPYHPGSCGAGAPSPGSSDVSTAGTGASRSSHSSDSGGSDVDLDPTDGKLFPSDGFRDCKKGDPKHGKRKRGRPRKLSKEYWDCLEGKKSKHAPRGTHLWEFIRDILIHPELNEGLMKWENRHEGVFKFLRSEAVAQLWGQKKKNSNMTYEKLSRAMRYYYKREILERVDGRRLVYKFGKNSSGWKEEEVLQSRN
# Procedure, shortened: as §1
# CRX = CRX (Homo sapiens, UniProt O43186 1-299); conditions: protein: recombinant; tags: N-terminal GST; dsDNA, one strand shown
# Procedure, shortened: as §1
# ETV1 = ETV1 (Homo sapiens, UniProt P50549 1-477); conditions: protein: recombinant; tags: N-terminal GST; dsDNA, one strand shown
# Procedure, shortened: as §1
# ELF1, sequence (P32519 whole entry): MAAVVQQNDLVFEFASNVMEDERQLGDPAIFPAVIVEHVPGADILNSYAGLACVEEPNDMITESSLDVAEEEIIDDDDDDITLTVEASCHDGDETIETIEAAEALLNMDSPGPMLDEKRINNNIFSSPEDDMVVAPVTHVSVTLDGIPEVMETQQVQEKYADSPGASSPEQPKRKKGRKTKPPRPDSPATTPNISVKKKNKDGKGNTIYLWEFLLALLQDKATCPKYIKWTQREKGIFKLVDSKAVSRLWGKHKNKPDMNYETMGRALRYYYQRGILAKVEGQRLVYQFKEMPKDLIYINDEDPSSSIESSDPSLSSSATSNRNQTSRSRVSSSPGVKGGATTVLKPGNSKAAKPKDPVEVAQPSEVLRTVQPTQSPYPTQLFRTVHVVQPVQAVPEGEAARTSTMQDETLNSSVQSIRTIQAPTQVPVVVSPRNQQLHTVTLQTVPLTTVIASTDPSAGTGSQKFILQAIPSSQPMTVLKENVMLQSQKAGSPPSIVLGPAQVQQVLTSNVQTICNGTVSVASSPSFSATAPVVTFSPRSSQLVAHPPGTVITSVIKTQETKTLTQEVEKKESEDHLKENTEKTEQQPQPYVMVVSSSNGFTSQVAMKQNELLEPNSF
# CRX, sequence (O43186 whole entry): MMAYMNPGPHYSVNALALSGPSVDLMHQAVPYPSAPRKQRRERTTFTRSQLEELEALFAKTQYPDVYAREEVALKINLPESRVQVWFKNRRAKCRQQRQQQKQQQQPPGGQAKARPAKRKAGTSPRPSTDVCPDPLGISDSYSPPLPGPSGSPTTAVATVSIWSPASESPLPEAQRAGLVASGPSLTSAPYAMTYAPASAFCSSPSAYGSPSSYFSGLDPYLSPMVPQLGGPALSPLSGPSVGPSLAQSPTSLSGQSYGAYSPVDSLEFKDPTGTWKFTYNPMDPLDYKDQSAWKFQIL
# ELF4, sequence (Q99607 whole entry): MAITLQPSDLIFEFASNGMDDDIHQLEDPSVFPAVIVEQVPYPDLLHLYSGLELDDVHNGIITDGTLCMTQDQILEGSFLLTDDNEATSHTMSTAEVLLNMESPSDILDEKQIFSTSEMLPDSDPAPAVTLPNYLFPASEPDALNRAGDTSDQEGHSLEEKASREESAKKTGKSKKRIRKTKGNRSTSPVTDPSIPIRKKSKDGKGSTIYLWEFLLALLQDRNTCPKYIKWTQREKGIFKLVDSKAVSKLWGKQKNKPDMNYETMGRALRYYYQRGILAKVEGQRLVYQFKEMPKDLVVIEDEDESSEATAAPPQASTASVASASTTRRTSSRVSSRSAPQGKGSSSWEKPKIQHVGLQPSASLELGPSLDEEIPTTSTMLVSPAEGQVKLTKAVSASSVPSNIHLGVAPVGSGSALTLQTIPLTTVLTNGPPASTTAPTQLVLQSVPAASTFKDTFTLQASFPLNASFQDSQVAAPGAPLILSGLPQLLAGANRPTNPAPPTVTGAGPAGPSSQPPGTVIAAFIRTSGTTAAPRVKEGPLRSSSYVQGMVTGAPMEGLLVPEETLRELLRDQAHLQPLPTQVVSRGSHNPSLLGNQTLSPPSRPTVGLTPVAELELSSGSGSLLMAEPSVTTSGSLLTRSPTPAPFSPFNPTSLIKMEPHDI
# HSF1, sequence (Q00613 whole entry): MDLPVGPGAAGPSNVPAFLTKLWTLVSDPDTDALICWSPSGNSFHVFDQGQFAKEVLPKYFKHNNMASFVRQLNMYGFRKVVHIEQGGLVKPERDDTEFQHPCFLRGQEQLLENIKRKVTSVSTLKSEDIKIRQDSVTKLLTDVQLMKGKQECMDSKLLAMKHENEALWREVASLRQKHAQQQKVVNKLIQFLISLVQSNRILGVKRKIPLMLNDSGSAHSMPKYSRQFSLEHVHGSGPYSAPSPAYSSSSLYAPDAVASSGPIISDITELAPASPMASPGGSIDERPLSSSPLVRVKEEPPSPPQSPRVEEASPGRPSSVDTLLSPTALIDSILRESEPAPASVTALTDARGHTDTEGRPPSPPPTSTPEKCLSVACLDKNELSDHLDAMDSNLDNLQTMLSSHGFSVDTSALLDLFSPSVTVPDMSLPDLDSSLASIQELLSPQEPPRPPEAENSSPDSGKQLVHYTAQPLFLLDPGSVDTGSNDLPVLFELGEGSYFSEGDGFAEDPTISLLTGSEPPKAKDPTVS
# ETV1, sequence (P50549 whole entry): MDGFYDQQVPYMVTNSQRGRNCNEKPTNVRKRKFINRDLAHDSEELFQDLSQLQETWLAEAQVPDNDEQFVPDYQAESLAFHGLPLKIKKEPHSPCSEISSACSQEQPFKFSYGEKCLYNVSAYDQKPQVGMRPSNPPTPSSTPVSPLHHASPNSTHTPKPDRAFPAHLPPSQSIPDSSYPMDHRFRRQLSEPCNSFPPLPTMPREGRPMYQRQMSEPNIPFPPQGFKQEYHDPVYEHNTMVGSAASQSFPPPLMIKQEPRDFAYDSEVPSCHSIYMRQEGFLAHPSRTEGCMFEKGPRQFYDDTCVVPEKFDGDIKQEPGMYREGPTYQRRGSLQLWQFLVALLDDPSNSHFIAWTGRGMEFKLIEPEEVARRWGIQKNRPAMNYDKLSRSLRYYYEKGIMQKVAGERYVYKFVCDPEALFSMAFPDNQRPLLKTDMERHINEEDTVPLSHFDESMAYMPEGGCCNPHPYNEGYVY
# ETV5, sequence (P41161 whole entry): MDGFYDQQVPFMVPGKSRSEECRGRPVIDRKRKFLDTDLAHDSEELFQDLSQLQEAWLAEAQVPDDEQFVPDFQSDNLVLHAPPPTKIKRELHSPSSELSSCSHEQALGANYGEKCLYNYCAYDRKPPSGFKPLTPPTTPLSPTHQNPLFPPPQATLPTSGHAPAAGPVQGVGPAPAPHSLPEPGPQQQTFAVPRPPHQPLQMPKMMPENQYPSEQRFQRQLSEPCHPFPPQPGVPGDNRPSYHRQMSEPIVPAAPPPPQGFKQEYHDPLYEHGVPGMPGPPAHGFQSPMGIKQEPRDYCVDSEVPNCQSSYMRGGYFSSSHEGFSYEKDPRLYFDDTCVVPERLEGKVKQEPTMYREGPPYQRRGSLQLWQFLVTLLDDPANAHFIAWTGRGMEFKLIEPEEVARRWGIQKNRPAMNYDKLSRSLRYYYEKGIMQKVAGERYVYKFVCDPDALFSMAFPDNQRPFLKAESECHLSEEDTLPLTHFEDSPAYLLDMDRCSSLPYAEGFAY
# SPIB, sequence (Q01892 whole entry): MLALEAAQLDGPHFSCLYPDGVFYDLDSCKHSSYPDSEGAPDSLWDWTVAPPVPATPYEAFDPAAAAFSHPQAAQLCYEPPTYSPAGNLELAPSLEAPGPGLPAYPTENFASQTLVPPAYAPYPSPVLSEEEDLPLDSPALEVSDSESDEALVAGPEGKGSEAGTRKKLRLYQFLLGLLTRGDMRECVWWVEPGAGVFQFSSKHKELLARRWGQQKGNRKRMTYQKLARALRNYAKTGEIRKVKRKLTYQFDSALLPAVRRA
sequence,measurement,setting,value
ATGCAA,binding signal,FLI1,"1.32 fold enrichment (6-mer frequency, TF over GST control)"
same,binding signal,ELK1,"1.26 fold enrichment (6-mer frequency, TF over GST control)"
same,binding signal,GABPA,"1.27 fold enrichment (6-mer frequency, TF over GST control)"
same,binding signal,ERG,"1.29 fold enrichment (6-mer frequency, TF over GST control)"
same,binding signal,ELF1,"1.25 fold enrichment (6-mer frequency, TF over GST control)"
same,binding signal,EHF,"1.25 fold enrichment (6-mer frequency, TF over GST control)"
same,binding signal,SPI1,"1.2 fold enrichment (6-mer frequency, TF over GST control)"
same,binding signal,SPIB,"1.26 fold enrichment (6-mer frequency, TF over GST control)"
same,binding signal,ELK3,"1.18 fold enrichment (6-mer frequency, TF over GST control)"
same,binding signal,FEV,"1.23 fold enrichment (6-mer frequency, TF over GST control)"
same,binding signal,ETV5,"1.25 fold enrichment (6-mer frequency, TF over GST control)"
same,binding signal,HSF1,"1.08 fold enrichment (6-mer frequency, TF over GST control)"
same,binding signal,SPIC,"1.11 fold enrichment (6-mer frequency, TF over GST control)"
same,binding signal,ELF4,"1.25 fold enrichment (6-mer frequency, TF over GST control)"
same,binding signal,ELK4,"1.32 fold enrichment (6-mer frequency, TF over GST control)"
same,binding signal,ETV2,"1.26 fold enrichment (6-mer frequency, TF over GST control)"
same,binding signal,ELF3,"1.36 fold enrichment (6-mer frequency, TF over GST control)"
same,binding signal,CRX,"1.07 fold enrichment (6-mer frequency, TF over GST control)"
same,binding signal,ETV1,"1.26 fold enrichment (6-mer frequency, TF over GST control)"
